SMILES strings stand for the structures. Unmarked numbers belong to inactive results. How the calls were made is not given here.

Pantothenate synthetase (Mycobacterium tuberculosis (strain ATCC 25618 / H37Rv)), sequence (P9WIL5 whole entry, looked up): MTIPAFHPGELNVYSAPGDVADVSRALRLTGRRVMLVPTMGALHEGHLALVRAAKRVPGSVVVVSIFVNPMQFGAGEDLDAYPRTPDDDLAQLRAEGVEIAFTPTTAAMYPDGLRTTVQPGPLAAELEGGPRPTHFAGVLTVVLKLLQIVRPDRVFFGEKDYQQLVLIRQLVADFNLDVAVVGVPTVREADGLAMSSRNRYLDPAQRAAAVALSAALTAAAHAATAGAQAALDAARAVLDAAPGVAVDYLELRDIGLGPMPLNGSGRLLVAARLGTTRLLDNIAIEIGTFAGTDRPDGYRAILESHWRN

The test addresses Pantothenate synthetase (Mycobacterium tuberculosis (strain ATCC 25618 / H37Rv)) (UniProt P9WIL5). Nature of the test: Recombinant Mtb pantothenate synthetase (PanC) inhibitors, coupled enzyme, confirmatory (AID 375).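 Further: 0% = full reaction with vehicle and 100% = no enzyme background.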 The following applies: coupled enzyme assay; at 10 µM, stronger effect = higher value.
Usually inhibition stands for the drop in the measured response relative to a control, in per cent. Turning to `CCOC(=O)NC(c1ccccc1)C1CCCCC1=O` (configuration not stated), the inhibition was 0%.

As for `Nc1ncnc2c1ncn2[C@@H]1O[C@H](CO)[C@@H](O)[C@H]1O`, the inhibition is 0%.

For the compound `C=CCN1C(=O)C2(C(C#N)=C(N)Oc3n[nH]c(CCC)c32)c2ccccc21` (configuration not stated), the inhibition is 0%.

In the case of `O=C(O)c1ccc2noc(-c3ccccc3)c2c1`, the inhibition is 0%.

Turning to `COc1ccc(C2C(=O)N(C3CCCCC3)CC(=O)N2Cc2ccco2)cc1` (configuration not stated), the inhibition was 6%.

On to `O=C(CCN1CCN(c2ccc(F)cc2)CC1)Nc1ccccc1F`, for which the inhibition is 1%.

On to `CCCCCCC(c1c(C)n(C)n(-c2ccccc2)c1=O)c1c(C)n(C)n(-c2ccccc2)c1=O`, for which the inhibition is 0%.

With `Cc1ccc(C)c(-n2c(CNC(=O)c3ccco3)nnc2SCC(=O)Nc2nnc(C)s2)c1`, the inhibition is 0%.

On to `O=C(O)c1cc(O)c2c(c1)C(=O)c1cccc(O)c1C2=O`, for which the inhibition is 9%.

As for `COCCNC(=O)c1ccc(Cl)c(Cl)c1`, the inhibition is 0%.

Consider `CCC(=O)c1ccc(OCCN2CCOCC2)cc1`, for which the inhibition was 4%.

For `COC(=O)Nc1ccc(C)cc1NC(=O)OC`, the inhibition is 2%.

As for `O=C(COc1nnnc2ccccc12)N1CCCc2ccccc21`, the inhibition is 0%.

On to `CCn1c(=O)cc(SCC(=O)Nc2ccc3c(c2)OCO3)c2ccccc21`, for which the inhibition was 0%.

As to `CCCC(=O)Nc1ccc(OCC(O)CNC(C)C)c(C(C)=O)c1` (configuration not stated), the inhibition was 0%.

Regarding `O=C(COc1ccccc1)Nc1ccccc1N1CCN(c2ccccc2)CC1`, the inhibition is 2%.

Regarding `CCOC(=O)N1CCC(N(C(=O)Nc2cccc(OC)c2)C(C)CC)CC1` (configuration not stated), the inhibition is 0%.

(Values after PubChem BioAssay.)
